Compound activity (PubChem BioAssay)
MazF activator – MazEF (E. coli) toxin RNase activation. P0AE70. 0.32% of 350,000 active. FAM/BHQ RNA-DNA oligo cleavage fluorescence, 5 h. activation, % at 20 µM; in the data active means activation above about 50%
BoNT A protease – blocks Botulinum neurotoxin A light chain protease. AID 588499. 0.17% of 360,000 active. inhibition, % at 10 µM. multiplex microsphere protease substrate cleavage, flow cytometry; further: plate controls were buffer without enzyme for full effect and enzyme alone for no effect
PriA SSB inh – blocks PriA binding to SSB C-terminal tail; AlphaScreen SSBct-PriA binding, biotinylated peptide; 0.6% of 430,000 active; inhibition, % at 33 µM; in the data active means inhibition mostly above about 37%, no sharp cut-off; inactive means mostly below about 20%;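 further: plate controls were negative control peptide for no effect and reference peptide for full effect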
BoNT-F LC inh – blocks Botulinum neurotoxin F light chain protease | Multiplex microsphere protease cleavage assay, flow cytometry | inhibition, % at 10 µM | 0.22% of 360,000 active | AID 588497; in the data active means inhibition above about 35%, passing the limit was not always enough; inconclusive means no clear call, values can overlap the other calls; further: plate controls were buffer without enzyme for full effect and enzyme alone for no effect
Autofluor counter – counter-screen for toxin protease inhibitors: compound fluorescence; compound autofluorescence counterscreen, microsphere flow cytometry; stronger effect = higher value; fluorescence intensity (concentration not given with the values); 3.1% of 360,000 active; in the data active means fluorescence intensity above about 16000; inconclusive means no clear call, values can overlap the other calls
Anthrax LF prot – anthrax lethal factor protease inhibition; AID 588501; inhibition, % at 10 µM; multiplex microsphere protease cleavage assay, LF; P15917; 0.12% of 360,000 active; further: plate controls were buffer without enzyme for full effect and enzyme alone for no effect
Target sequence (P15917 whole entry, looked up): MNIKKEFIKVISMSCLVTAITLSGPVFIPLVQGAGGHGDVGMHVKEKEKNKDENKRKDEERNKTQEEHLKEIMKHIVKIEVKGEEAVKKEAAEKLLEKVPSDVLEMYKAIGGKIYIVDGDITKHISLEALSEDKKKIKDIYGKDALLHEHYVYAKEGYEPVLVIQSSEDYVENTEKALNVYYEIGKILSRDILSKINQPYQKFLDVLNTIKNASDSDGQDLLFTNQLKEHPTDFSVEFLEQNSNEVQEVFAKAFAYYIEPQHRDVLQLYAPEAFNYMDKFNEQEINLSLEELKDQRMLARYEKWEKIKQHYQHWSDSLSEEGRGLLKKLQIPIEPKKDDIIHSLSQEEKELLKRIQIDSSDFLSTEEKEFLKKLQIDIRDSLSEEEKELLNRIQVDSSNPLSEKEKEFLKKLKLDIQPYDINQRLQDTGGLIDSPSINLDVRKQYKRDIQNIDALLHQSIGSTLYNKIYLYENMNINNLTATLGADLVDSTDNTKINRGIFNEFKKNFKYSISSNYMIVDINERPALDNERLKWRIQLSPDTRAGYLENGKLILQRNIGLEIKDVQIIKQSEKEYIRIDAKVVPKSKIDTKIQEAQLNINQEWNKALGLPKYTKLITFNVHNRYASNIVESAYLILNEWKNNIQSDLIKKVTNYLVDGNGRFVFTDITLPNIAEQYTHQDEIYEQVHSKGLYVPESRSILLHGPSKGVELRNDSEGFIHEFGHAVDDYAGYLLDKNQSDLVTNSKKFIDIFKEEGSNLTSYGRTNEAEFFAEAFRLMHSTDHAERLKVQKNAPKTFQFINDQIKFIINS
* hit, by the source's call; u = inconclusive; x = no result shown. Shown are actives, neighbours in structure and some others; about 3.3% of the full set was active somewhere. Unless noted, no stated cut-off is given here; in the data, active means inhibition above about 30%; inconclusive means no clear call, values can overlap the other calls; inactive means below that.

SMILES | MazF activator | BoNT A protease | PriA SSB inh | BoNT-F LC inh | Autofluor counter | Anthrax LF prot
O=C(Nc1cccc(Br)c1)c1ccc(-n2cccn2)nn1 | x | x | -7 | x | x | x
Cc1ccc(/C=C2\SC(=S)N(Cc3ccccc3)C2=O)o1 | 15 | 48* | 9 | 11 | 4741 | 36*
O=S(=O)(NCCOc1ccccc1)c1ccccc1 | x | x | -19 | x | x | x
CCOC(=O)C1=C(C)OC(N)=C(C#N)C12C(=O)N(C)c1ccccc12 (centres undefined) | 63* | 0 | -8 | 0 | 2706 | -5
C=CCn1cnc2c(c1=O)c1nc3ccccc3nc1n2N=Cc1ccccn1 | x | x | 2 | x | x | x
Cc1c(NC(=O)c2cccc(NC(=O)Cc3c(F)cccc3Cl)c2)c(=O)n(-c2ccccc2)n1C | 2 | 0 | -5 | -2 | 2960 | -3
CCOC(=O)c1c(NC(=O)Nc2ccc(C)cc2)sc2c1CCN(C)C2 | 50* | -6 | 5 | -52 | 4528 | 10
COc1ccc(OCCC(=O)Nc2ccc(S(N)(=O)=O)cc2)cc1 | 7 | -6 | -6 | -22 | 3202 | -10
CSC1=C(C#N)C(c2ccc(Cl)cc2)C2=C(CC(C)(C)CC2=O)N1 (centres undefined) | 6 | -2 | -2 | -3 | 23927* | -6
CC(=O)n1nc(-c2ccc(Cl)cc2)nc1NCc1ccco1 | 0 | -3 | -13 | -5 | 21596* | -1
CC(C)(C)c1ccc(-c2nnc3sc(-c4ccc(Br)o4)nn23)cc1 | x | x | -11 | x | x | x
Cc1noc(NS(=O)(=O)c2ccc(NC(=O)c3ccoc3C)cc2)c1C | 2 | 0 | -12 | 1 | 6406 | -3
COc1ccc(NS(=O)(=O)c2ccc(C)cc2)c([N+](=O)[O-])c1 | 7 | -1 | 27 | -3 | 4987 | -8
COc1ccc(-c2nc3cc(C)ccn3c2NCc2ccc3c(c2)OCO3)cc1 | 1 | -3 | 54* | -14 | 3522 | -2
O=C(Nc1cc(C(F)(F)F)ccc1Cl)c1cccc2[nH]ccc12 | x | x | -28 | x | x | x
O=C(Cn1ncccc1=O)N1CCN(c2ccc(-c3ccccn3)nn2)CC1 | x | x | 130* | x | x | x
CC1=Nc2ccccc2N2C(=O)C(c3ccccc3)=S=C12 | x | x | 6 | x | x | x
COc1ccccc1Oc1ccc(S(=O)(=O)N2CCCC2)cc1 | -4 | 1 | -11 | 3 | 23093* | -3
Fc1c(Cl)ccc2cccnc12 | x | x | 33 | x | x | x
Cc1ccc(-n2nc3c4c(cccc4c2=O)-c2ccccc2-3)cc1 | 6 | 8 | -7 | 9 | 19852* | 1
CC[n+]1ccccc1/C=C1\Sc2ccc(C)cc2N1C | -34 | 3 | 9 | -6 | 3305 | -13
CCC(C)Nc1c([N+](=O)[O-])cc(C(C)(C)C)cc1[N+](=O)[O-] (centres undefined) | x | x | 117* | x | x | x
O=C(CN1CCC(c2nc3ccccc3[nH]2)CC1)Nc1ccccc1C(F)(F)F | x | x | -7 | x | x | x
Cc1ccc(-c2nc3sc4c(N)ncnc4c3c3c2CCCC3)cc1 | 36 | 0 | -11 | 1 | 22379* | -2
CCN(CC)c1ccc2cc(-c3nnc(-c4ccccc4)o3)c(=O)oc2c1 | 900* | 8 | -28 | 18 | 4020 | 10
SMILES | MazF activator | BoNT A protease | PriA SSB inh | BoNT-F LC inh | Autofluor counter | Anthrax LF prot
CC(=NS(=O)(=O)c1ccc(C)cc1)N1CCN(S(=O)(=O)c2ccccc2)C1C(C)C (centres undefined) | x | x | 3 | x | x | x
O=C(c1ccco1)N1CCc2ccc(NS(=O)(=O)Cc3ccc(Cl)cc3)cc2C1 | x | x | 4 | x | x | x
C=CCOc1ccccc1C1NC(=O)NC(C)=C1C(=O)NCc1ccccc1 (centres undefined) | 3 | u | -5 | -5 | 17255* | 1
Cc1ccc(-c2nnc(CSc3nnc(C)s3)o2)cc1 | 6 | 1 | 1 | 2 | 22331* | -2
COc1ccc(N2CCn3c2nc2c3c(=O)n(CCCc3ccccc3)c(=O)n2C)c(OC)c1 | 814* | -192 | 1 | -490 | u | u
O=C(Nc1nc(-c2ccccn2)cs1)c1ccccc1C(F)(F)F | x | x | 88* | x | x | x
Cc1ccc(C=c2sc3nc(-c4ccco4)nn3c2=O)o1 | x | x | 0 | x | x | x
COc1ccccc1S(=O)(=O)NCC1(OC)Cc2ccccc2C1 | x | x | -7 | x | x | x
C=CCn1c(SCc2c(C)noc2C)nc2scc(-c3ccc(C)cc3)c2c1=O | x | x | -3 | x | x | x
CCN(Cc1ccccc1)S(=O)(=O)c1ccc(C(=O)Nc2cc(C)nn2C(C)C)cc1 | x | x | -7 | x | x | x
CC(C)c1cc(N2CCN(C(=O)c3ccco3)CC2)n2c(nc3ccccc32)c1C#N | 2 | -1 | -25 | -2 | 4376 | -7
O=C1Nc2ccccc2SC1=Cc1ccccc1 | -25 | 0 | x | -4 | 2855 | -4
Cc1nnc(NN=Cc2cc([N+](=O)[O-])c(N3CCC(C)CC3)cc2N2CCC(C)CC2)n1N | x | x | 42* | x | x | x
CN1C=CC=C/C1=C1\SC(=S)N(C2CCCCC2)C1=O | -5 | u | 33 | 3 | 21024* | -4
O=C(O)CC/C(=N\Nc1ccc([N+](=O)[O-])cc1S(=O)(=O)N1CCOCC1)c1cccs1 | 2 | 0 | x | -8 | 5186 | -5
CCn1c2ccccc2c2nc3cc(S(=O)(=O)N4CCOCC4)ccc3nc21 | -13 | 40* | -17 | 27 | 7049 | 33*
CCOc1ccc(NC(=O)CCc2nc3sc4c(c3c(=O)[nH]2)CCCC4)cc1 | x | x | -13 | x | x | x
O=C(CCc1nc(-c2ccccc2Cl)no1)NCC1CCCO1 (centres undefined) | 8 | -1 | -13 | -12 | 4108 | -5
CCC(C)Nc1ccc(NC(C)CC)cc1 (centres undefined) | 2 | 4 | 40* | -89 | 4636 | -36
O=C(Cc1ccccc1)NCc1nnc(SCC(=O)N2N=C(c3cccs3)CC2c2ccc(F)cc2)n1CCc1ccccc1 (centres undefined) | x | x | 5 | x | x | x
COc1ccc(Cn2ccnc2)cc1[N+](=O)[O-] | 11 | -1 | 3 | -6 | 2583 | 0
CCOc1cc(C(=S)N2CCCC2)ccc1OC | 3 | -1 | 10 | 7 | 3437 | 6
CCCCC(=O)NCCc1ccc(S(N)(=O)=O)cc1 | 10 | -1 | -12 | -2 | 16934* | -2
CCc1nc2oc3ccccc3c(=O)c2c(=O)n1-c1ccccc1 | 0 | 0 | -17 | 3 | 16529* | 0
COc1ccc2cc(CN(C(=O)Nc3ccccc3)C3CCCC3)c(=O)[nH]c2c1 | 0 | -3 | -13 | -6 | 23679* | -1
SMILES | MazF activator | BoNT A protease | PriA SSB inh | BoNT-F LC inh | Autofluor counter | Anthrax LF prot
O=C1/C(=C\c2ccccn2)SC(=S)N1c1ccc(S(=O)(=O)Nc2nccs2)cc1 | -2 | -3 | -5 | u | 3634 | 30*
Cc1nnsc1C(=O)N(Cc1nn(C)c2c1CCC2)C1CCCC1 | x | x | -21 | x | x | x
CCn1nc(C)cc1C(=O)Nc1nc(-c2cc3ccccc3oc2=O)cs1 | x | x | 7 | x | x | x
O=S(=O)(Cc1ccco1)C1CCN(S(=O)(=O)CCCOc2ccccc2)CC1 | x | x | 87* | x | x | x
O=C(O)CCc1ccc(-c2ccc(Br)cc2)o1 | -13 | u | -12 | -3 | 23745* | -1
O=C1CC(SCc2nc3ccccc3[nH]2)C(=O)N1c1ccc(F)c(Cl)c1 (centres undefined) | 5 | 0 | 1 | -3 | 22834* | -4
Cc1nnc(NC(=O)C2CCN(c3cnccn3)CC2)s1 | -6 | 0 | -13 | 0 | 22414* | -2
